Eight molecules from PubChem BioAssay (Tox21) can be followed below.

Assay [1] in a line: qHTS assay to identify small molecule antagonists of the androgen receptor (AR) signaling pathway using the MDA cell line in the presence of 0.5 nM R1881 - cell viability counter screen (AID 1259242). Further: nearly all actives have a fitted effect of over 45% in size. Further: potency means the concentration at half of the fitted maximal effect. An outline of the steps: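 MDA-kb2 cells (human breast carcinoma, stably carrying MMTV-luciferase reporter) were exposed to compounds with 0.5 nM R1881 (final) for 16 hr at 37C, 0% CO2; viability then read as live-cell protease fluorescence (CellTiter-Fluor, 30 min) in the same wells.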

Assay [2] deals with Estrogen receptor (Homo sapiens) (UniProt P03372). The experiment in a line: qHTS assay to identify small molecule antagonists of the estrogen receptor alpha (ER-alpha) signaling pathway using the BG1 cell line in the presence of 0.1 nM 17-beta-estradiol (AID 1259244). Further: nearly all actives have a fitted effect of over 50% in size. Further: potency means the concentration at half of the fitted maximal effect. In short, it runs like this:
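VM7Luc4E2 cells (endogenous full-length ER-alpha, stable 4xERE-luciferase) were grown 5 days in phenol red-free medium with charcoal-stripped FBS, then exposed 22 h at 37C to compounds plus 0.1 nM (final) 17beta-estradiol; ONE-Glo luminescence read-out.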
On the technique in general: In qHTS, concentration-response curves come from the screen itself.

Assay [3] in a line: qHTS assay to identify small molecule phospholipidosis (PLD) inducers (AID 1259344; active means well fitted curve in the direction sought with a large enough effect; an effect the other way counts as inactive or inconclusive; further: potency means the concentration at half of the fitted maximal effect). In short, it runs like this:
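Phospholipidosis is scored by imaging LipidTOX-stained pits in HepG2 cells exposed to compound for 24 h at 37 C; pit counts and integrated intensities per well and per cell serve as outputs.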

A short description of assay [4]: qHTS assay to identify small molecule HDAC inhibitors (AID 1259364). Further: top concentration of the series differs between compounds; nearly all actives have a fitted effect of over 45% in size. An outline of the steps: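 Wild-type HCT-116 cells were plated overnight, exposed to compounds for 2 h at 37 °C, then given HDAC-Glo class I/II luminogenic reagent for 30 min at room temperature before luminescence was read.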
Assay [5] can be described thus: qHTS assay to identify small molecule HDAC inhibitors - cell viability counter screen (AID 1259365). Further: series mostly up to about 92 µM; nearly all actives have a fitted effect of over 50% in size. In short, it runs like this: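 Following a 2hr exposure of overnight-plated wild-type HCT-116 cells to DMSO-delivered compounds, CellTiter-Glo was added and luminescence recorded after 30min at room temperature.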
A short description of assay [6]: qHTS assay to identify small molecule antagonists of the sonic hedgehog signaling (Shh) pathway - cell viability counter screen (AID 1259367). Further: nearly all actives have a fitted effect of over 55% in size. Further: potency means the concentration at half of the fitted maximal effect. An outline of the steps: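 Cells: 3T3 Gli1-Luc, 2,000/well, 4 hr pre-incubation. Compounds in DMSO, then conditioned medium. Incubation 24 hr, 37C, 5% CO2. CellTiter-Fluor at 23 hr, 1 hr, fluorescence.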
Assay [7] in a line: qHTS assay to identify small molecule agonists of the sonic hedgehog signaling (Shh) pathway (AID 1259368; calls by dose curve; further: series mostly up to about 92 µM; nearly all actives have a fitted effect of over 15% in size). In short, it runs like this: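 NIH/3T3-derived 3T3Gli1-Luc cells carrying a stably integrated Gli1 response element–firefly luciferase reporter were plated, left 4 hr at 37 C, then given compounds in DMSO for 24 hr. Luminescence was read 30 min after adding luciferase reagent.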

A short description of assay [8]: qHTS assay to identify small molecule antagonists of the sonic hedgehog signaling (Shh) pathway (AID 1259369; calls by dose curve; further: nearly all actives have a fitted effect of over 45% in size; further: potency means the concentration at half of the fitted maximal effect). In short, it runs like this: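 NIH/3T3-derived 3T3Gli1-Luc cells with stably integrated Gli1-Luc reporter were preincubated 4hr at 37 C, then given compounds in DMSO plus Shh conditioned medium and incubated 24hr. Firefly luciferase luminescence read after 30min reagent at room temperature.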

The target of assay [9] is Estrogen receptor beta (Homo sapiens) (UniProt Q92731). In words: qHTS assay to identify small molecule agonists of the estrogen receptor beta (ER-beta) signaling pathway (AID 1259377; active means well fitted activation curve with a large enough effect in the signal ratio in the repeat runs, not every such curve was filed as active; the % refers to the signal ratio). An outline of the steps: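 In HEK293T cells bearing a UAS-beta-lactamase reporter under ER-beta control, DMSO-delivered compounds were incubated for 16 hr at 37C. Activity was detected as fluorescence 2 hours after LiveBLAzer B/G FRET substrate addition.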

Assay [10] has the same target. The experiment in a line: qHTS assay to identify small molecule antagonists of the estrogen receptor beta (ER-beta) signaling pathway (AID 1259378; active means well fitted inhibition curve with a large enough effect in the signal ratio in the repeat runs, not every such curve was filed as active; the % refers to the signal ratio). In short, it runs like this:
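Antagonist mode: compounds added to beta-lactamase reporter HEK293T ER-beta-UAS cells stimulated with E2 (1nM final), 16 hr at 37C. LiveBLAzer B/G FRET substrate, 2 hours room temperature, fluorescence read-out.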

Assay [11] in a line: qHTS assay to identify small molecule agonists of the androgen receptor (AR) signaling pathway in the presence of an antagonist - cell viability counter screen (AID 1259379). Further: nearly all actives have a fitted effect of over 25% in size. Further: potency means the concentration at half of the fitted maximal effect. On activity change, negative = cytotoxicity: series mostly up to about 92 µM. An outline of the steps:
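MDA-kb2 human breast carcinoma cells (stable MMTV-luciferase, AR/GR responsive) were seeded 3,000 cells/well, pre-incubated 5 hr at 37C without CO2, then given 3.0uM nilutamide and compounds at 15 concentrations for 16 hr. Viability was read by CellTiter-Fluor fluorescence.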

The nature of assay [12]: qHTS assay to identify small molecule agonists of the estrogen receptor beta (ER-beta) signaling pathway - cell viability counter screen (AID 1259380). Further: nearly all actives have a fitted effect of over 30% in size. Further: potency means the concentration at half of the fitted maximal effect. In short, it runs like this: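 ER-beta-UAS-bla HEK293T cells in medium with 2% charcoal-stripped FBS were preincubated 6 hr at 37C, dosed with compound in DMSO for 16 hr, then after the bla read, CellTiter-Glo was added for 30 min at room temperature; luminescence recorded.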

In assay [13] the target is Estrogen receptor (Homo sapiens) (UniProt P03372). The experiment in a line: qHTS assay to identify small molecule agonists of the estrogen receptor alpha (ER-alpha) signaling pathway in the presence of an antagonist (AID 1259383; calls by dose curve; further: top concentration of the series differs between compounds; nearly all actives have a fitted effect of over 15% in size). In short, it runs like this: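 VM7Luc4E2 cells (endogenous full-length ER-alpha, 4×ERE-luciferase) were precultured 5 days in phenol red-free medium with 10% charcoal-stripped FBS, given 10.0nM ICI-182,780 (final), then treated with compounds at 15 concentrations for 22hr at 37C; luminescence read with ONE-Glo.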

Assay [14] can be described thus: qHTS assay to identify small molecule agonists or antagonists of the thyroid stimulating hormone receptor (TSHR) signaling pathway - wild type cell line counter screen (AID 1259384; calls by dose curve). An outline of the steps: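 Counter screen in untransfected Hek293: compounds (15-point titration, triplicate) plus phosphodiesterase inhibitor Ro20-1724 added after 18 h plating; 30 min RT. Intracellular cAMP via competitive d2/cryptate immunoassay, 1 h incubation.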

Assay [15] deals with Thyrotropin receptor (Homo sapiens) (UniProt P16473). The experiment in a line: qHTS assay to identify small molecule antagonists of the thyroid stimulating hormone receptor (TSHR) signaling pathway (AID 1259385; calls by dose curve; further: nearly all actives have a fitted effect of over 20% in size). An outline of the steps: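 Antagonist mode: compound-treated TSHR-expressing HEK293 cells were stimulated with 1.5 ng/mL TSH (final) in presence of Ro20-1724 for 30 min at RT. HTRF cAMP detection after 1 h; each compound tested at 15 concentrations, triplicate.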

Assay [16] is described as follows: qHTS assay to identify small molecule agonists of the estrogen receptor alpha (ER-alpha) signaling pathway in the presence of an antagonist - cell viability counter screen (AID 1259386). Further: nearly all actives have a fitted effect of over 30% in size. Further: potency means the concentration at half of the fitted maximal effect. On activity change, negative = cytotoxicity: series mostly up to about 92 µM. In short, it runs like this: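 VM7Luc4E2 cells (endogenous full-length ER-alpha, 4×ERE-luciferase) were held 5 days in phenol red-free medium with 10% charcoal-stripped FBS, plated, then given 10.0nM ICI-182,780 and compounds at 15 concentrations for 22hr at 37C; viability read by CellTiter-Fluor fluorescence.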

A short description of assay [17]: qHTS assay to identify small molecule agonists of the sonic hedgehog signaling (Shh) pathway - cell viability counter screen (AID 1259366). Further: nearly all actives have a fitted effect of over 50% in size. Further: potency means the concentration at half of the fitted maximal effect. An outline of the steps:
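After a 4hr attachment at 37C, NIH/3T3 cells bearing an integrated Gli1-driven luciferase reporter were dosed with compounds. Treatment lasted 24hr, with the final hour including CellTiter-Fluor for a fluorescence viability measurement.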

Assay [18] in a line: qHTS assay to identify small molecule antagonists of the estrogen receptor beta (ER-beta) signaling pathway - cell viability counter screen (AID 1259382). Further: nearly all actives have a fitted effect of over 55% in size. Further: potency means the concentration at half of the fitted maximal effect.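 On activity change, negative = cytotoxicity: HEK293T cells carrying ER-beta-UAS-bla reporter stimulated with estradiol; series mostly up to about 92 µM.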 In short, it runs like this:
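ER-beta-UAS-bla HEK293T cells (2,000/well, 2% charcoal-stripped FBS) were pre-incubated 6 hr at 37C, then given compound plus 1nM final 17-beta-estradiol for 16 hr. Viability was read in the same wells by CellTiter-Glo luminescence after 30 min at room temperature.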

Several values for one entry are separate records, joined by “and”; a condition that tells them apart may be missing. Equal entries are not always repeated. Unmarked numbers belong to inactive results. Inconclusive results are not listed. Activity calls are given as the source filed them. Unless noted, the call rests on the fitted dose curve; in most records, active means well fitted curve in the direction sought with a large enough effect in the repeat runs; inconclusive means weak or mixed curves; inactive means no such curve, though single readings can be large; an effect the other way counts as inactive or inconclusive.
On the % scale 0 is the no-effect control and ±100 the full control effect.

Chain of Estrogen receptor (Homo sapiens) (P03372 whole entry, looked up): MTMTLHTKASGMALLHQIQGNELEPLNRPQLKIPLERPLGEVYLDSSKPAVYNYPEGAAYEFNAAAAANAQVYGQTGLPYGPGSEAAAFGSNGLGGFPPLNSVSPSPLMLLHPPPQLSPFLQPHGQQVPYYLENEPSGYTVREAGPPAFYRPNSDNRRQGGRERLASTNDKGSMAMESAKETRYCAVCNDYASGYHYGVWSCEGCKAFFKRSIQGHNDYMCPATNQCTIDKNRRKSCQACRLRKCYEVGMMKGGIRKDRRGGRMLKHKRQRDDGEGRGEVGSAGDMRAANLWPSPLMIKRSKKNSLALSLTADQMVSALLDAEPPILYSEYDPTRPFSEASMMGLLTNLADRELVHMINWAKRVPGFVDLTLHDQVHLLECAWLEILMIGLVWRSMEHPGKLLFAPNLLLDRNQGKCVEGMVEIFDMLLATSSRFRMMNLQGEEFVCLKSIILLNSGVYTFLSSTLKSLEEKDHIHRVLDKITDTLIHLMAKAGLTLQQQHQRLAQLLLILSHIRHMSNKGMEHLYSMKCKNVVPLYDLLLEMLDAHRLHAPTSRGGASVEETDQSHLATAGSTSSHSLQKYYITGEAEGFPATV
Chain of Estrogen receptor beta (Homo sapiens) (Q92731 whole entry, looked up): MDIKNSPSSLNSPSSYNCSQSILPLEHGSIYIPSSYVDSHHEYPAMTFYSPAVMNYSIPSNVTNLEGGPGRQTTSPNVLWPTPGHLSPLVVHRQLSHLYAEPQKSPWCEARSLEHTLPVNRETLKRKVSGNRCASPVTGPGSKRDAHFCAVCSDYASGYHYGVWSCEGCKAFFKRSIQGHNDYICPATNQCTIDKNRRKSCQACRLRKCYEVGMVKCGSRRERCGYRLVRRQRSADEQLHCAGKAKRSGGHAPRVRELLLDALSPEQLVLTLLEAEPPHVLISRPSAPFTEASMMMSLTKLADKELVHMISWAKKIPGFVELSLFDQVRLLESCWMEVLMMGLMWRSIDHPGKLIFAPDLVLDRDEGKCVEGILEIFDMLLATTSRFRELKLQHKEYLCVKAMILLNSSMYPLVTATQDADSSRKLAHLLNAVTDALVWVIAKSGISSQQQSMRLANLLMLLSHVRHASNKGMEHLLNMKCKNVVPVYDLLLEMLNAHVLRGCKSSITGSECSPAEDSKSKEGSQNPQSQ
Chain of Thyrotropin receptor (Homo sapiens) (P16473 whole entry, looked up): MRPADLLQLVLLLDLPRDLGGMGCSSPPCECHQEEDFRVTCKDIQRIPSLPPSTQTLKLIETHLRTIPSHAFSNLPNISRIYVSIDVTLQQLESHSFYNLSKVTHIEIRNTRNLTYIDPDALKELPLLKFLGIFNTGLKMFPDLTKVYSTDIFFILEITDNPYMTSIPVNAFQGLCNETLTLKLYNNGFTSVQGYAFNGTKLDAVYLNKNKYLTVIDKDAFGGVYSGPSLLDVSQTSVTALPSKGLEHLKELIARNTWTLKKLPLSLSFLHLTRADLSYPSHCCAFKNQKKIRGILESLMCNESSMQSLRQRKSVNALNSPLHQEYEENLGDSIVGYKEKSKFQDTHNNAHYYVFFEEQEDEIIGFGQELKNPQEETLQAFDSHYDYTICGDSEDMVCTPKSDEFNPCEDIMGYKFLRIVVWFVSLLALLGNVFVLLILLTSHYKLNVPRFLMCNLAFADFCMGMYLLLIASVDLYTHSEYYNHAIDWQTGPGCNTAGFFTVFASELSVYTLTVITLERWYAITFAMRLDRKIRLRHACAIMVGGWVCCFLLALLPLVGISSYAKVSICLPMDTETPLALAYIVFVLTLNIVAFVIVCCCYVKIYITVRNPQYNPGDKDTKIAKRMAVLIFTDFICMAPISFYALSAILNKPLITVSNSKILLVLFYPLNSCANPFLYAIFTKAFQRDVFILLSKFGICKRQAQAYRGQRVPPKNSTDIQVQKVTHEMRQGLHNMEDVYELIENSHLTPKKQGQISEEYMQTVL

For `CC(C)(C)C(=O)OCOC(=O)[C@@H]1N2C(=O)[C@@H](NC(=O)[C@H](N)c3ccccc3)[C@H]2SC1(C)C`, the Potency result in [1], in assay [2], in [3], in assay [4], in [5] and in assay [6] was “inactive” in each case. The Potency result in [7], in [8], in assay [9], in assay [10], in assay [11] and in assay [12] was “inactive” in each case. In addition, the Potency entry in [13], in [15] and in assay [16] was “inactive” in each case. Besides, the outcome in assay [14] was inactive.

Turning to `Nc1c2ccccc2nc2ccccc12`, the Potency result in assay [1], in assay [2], in assay [3], in [4], in assay [5] and in assay [6] was “inactive” throughout. In addition, the Potency entry in assay [7], in assay [8], in [13], in assay [15] and in assay [16] was “inactive” each time. Besides, the Potency in [12] is 2.14 µM (active) and 3.35 µM (active).

On to `Clc1ccc(C(Cn2ccnc2)OCc2ccc(Sc3ccccc3)cc2)c(Cl)c1` (stereo not given), for which the Potency result in assay [1], in assay [2], in assay [4], in assay [5], in assay [17] and in assay [6] was “inactive” throughout. Besides, the Potency result in assay [7], in assay [9], in assay [10], in [11], in [12] and in [18] was “inactive” throughout. In addition, the Potency entry in [13], in [15] and in [16] was “inactive” each time. For the same molecule, in assay [14], the call was inactive.

Turning to `CCCCCCCC(=O)[O-].CCCCCCCC(=O)[O-].[Zn+2]`, the Potency result in assay [1], in assay [2], in assay [4], in assay [5], in assay [17] and in [6] was “inactive” throughout. For the same molecule, the Potency entry in [7], in assay [8], in assay [9], in assay [10], in [11] and in assay [13] was “inactive” each time. The Potency entry in assay [16] is “inactive”.

Turning to `CCC1=C[C@@H]2CN(C1)Cc1c([nH]c3ccccc13)[C@@](C(=O)OC)(c1cc3c(cc1OC)N(C)[C@H]1[C@@](O)(C(=O)OC)[C@H](OC(C)=O)[C@]4(CC)C=CCN5CC[C@]31[C@@H]54)C2`, the Potency entry in assay [1], in [3], in assay [5], in assay [18] and in assay [13] was “inactive” throughout. Besides, the results for the Potency in assay [2], in assay [17] and in [8] were 21.1 µM (active), 11.9 µM (active) and 4.2 nM (active), respectively.

With `CCN1/C(=C/C=C/c2sc3ccccc3[n+]2CC)Sc2ccccc21`, the Potency is 820 nM (active) in [1]; 0.58 µM (active) in assay [2]; 22.4 µM (active) in [3]; 4.61 µM (active) in assay [17]; 5.17 µM (active) in assay [6]; 1.16 µM (active) in assay [11]. For the same molecule, the results for the Potency in assay [18] and in assay [16] were 11.6 µM (active) and 6.51 µM (active), respectively. Further, the activity change, negative = inhibition in [4] was -19.9% [at 19 µM]; in [8], -19% [at 19 µM]. Further, the activity change, negative = cytotoxicity in [5] is -13.9% [at 19 µM]. Also, in [7], the activity change was -1.72% [at 18.9 µM, stronger effect = higher value]. The activation in [13] was -11.7% [at 19 µM]. For the same molecule, the cAMP activity change in [14] was -0.304% [at 18.9 µM].

Take `CCCCCCCCOc1ccccc1C(=O)Nc1ccc(C(=O)OCC[N+](C)(CC)CC)cc1`: the Potency entry in assay [1], in assay [2], in assay [3], in [4], in assay [5] and in assay [17] was “inactive” throughout. In addition, the Potency result in [6], in assay [7], in [8], in assay [11], in assay [13] and in [15] was “inactive” each time. For the same molecule, in assay [16], the Potency result was “inactive”. Also, the Potency in assay [18] was 23.7 µM (active). In addition, the outcome in assay [14] was inactive.

On to `Cc1ccc2oc(CN(Cc3ccccc3)C(=O)Nc3c(F)cc(F)cc3F)c(-c3ccc(Cl)cc3)c2c1`, for which the Potency result in assay [1], in assay [2], in assay [4], in [5], in [17] and in [6] was “inactive” each time. For the same molecule, the Potency entry in [7], in assay [8], in assay [9], in [11], in assay [12] and in assay [18] was “inactive” in each case. Besides, the Potency result in assay [13], in [15] and in assay [16] was “inactive” throughout. The outcome in [14] was inactive.
